Potency, outcome and max response data for six compounds are collected here from PubChem BioAssay (NCATS).

Test [1] addresses Calcium and integrin-binding protein 1 (Homo sapiens) (UniProt Q99828). Briefly: Primary qHTS for Identification of Calcium Integrin Binding Protein 1 (CIB1) Competitor (AID 1508620).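 Note: GST tagged CIB1 binding a fluorescein labelled alphaIIb integrin peptide tracer; top concentration of the series differs between compounds; % is set by controls: 0 for no effect and ±100 for the full control effect.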 In short, it runs like this:
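Fluorescence polarization competition: GST-tagged CIB1 (1 uM final) preincubated with compound 15 min at room temperature, then FITC-labelled alphaIIb peptide (100 nM final) added. After 15 min at room temperature, polarization read at Ex 480/Em 540.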

Test [2] deals with Phospholipid hydroperoxide glutathione peroxidase GPX4 (Homo sapiens) (UniProt P36969). Briefly: Primary qHTS Assay for Inhibitors of Recombinant Selenoprotein Glutathione Peroxidase 4 (GPX4) (AID 1845192). Note: % is set by controls: 0 for no effect and ±100 for the full control effect; nearly all actives have a fitted effect of over 65% in size. In short, it runs like this:
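Steps: GPX4 plus compound, 30 min RT; add GR/GSH/NADPH master mix; start with cumene hydroperoxide; read 340/450 nm fluorescence at 0 and 15 min. Finals were 200 nM GPX4, 1 mM GSH, 0.5 mM CHP, 0.5 mM NADPH, 100 nM GR.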
(In general: In qHTS, concentration-response curves come from the screen itself.)

Test [3] has as its target Luciferin 4-monooxygenase (Photinus pyralis) (UniProt P08659). Put plainly: Primary firefly luciferase (FLuc) qHTS assay for identification of artifact compounds. (AID 1845220). Note: nearly all actives have a fitted effect of over 60% in size. The note with it: outcome: dose series up to 54.1 µM unless noted. In short, it runs like this: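 Titrated compounds were incubated 15 min at RT, protected from light, with luciferin and ATP at 10 uM; reaction started with 10 nM FLuc, luminescence imaged at 5 min, and concentration-response fitted by Hill equation.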

Test [4] concerns Nanoluciferase (engineered Oplophorus gracilirostris luciferase). Briefly: Primary Nanoluciferase (NLuc) qHTS assay for identification of artifact compounds. (AID 1845222).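 Note: NLuc secreted into diluted conditioned medium of S16 cells; 0% = DMSO and -100% = no enzyme.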 In short, it runs like this: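 qHTS format, against NLuc in S16 cell-conditioned medium. Nano-Glo substrate 1:100 was added after 15 min at room temperature. Luminescence was taken after a further 5 min.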
For a further test, the system named is CRL-7250. Briefly: Cytotoxic Profiling of Annotated Libraries Using Quantitative High-Throughput Screening (AID 1296008). For max response: % is set by controls: 0 for no effect and ±100 for the full control effect. Note: nearly all actives have a fitted effect of over 60% in size. Note: potency is the fitted concentration of half-maximal effect. The note with it: Five cell lines viability, CellTiter-Glo ATP luminescence, 48-72 h; max response: stronger effect = lower value. Summed up:
(§1)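 Cells exposed to compounds for 48 or 72 hr at 37 degrees Celsius. Viability read as ATP-coupled luminescence with CellTiter-Glo after 10 min at room temperature.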
(In general: In ATP-based viability assays light output follows the ATP content of the culture.)

Another test deals with HaCat. The description is as above. The settings on record: Five cell lines viability, CellTiter-Glo ATP luminescence, 48-72 h; max response: stronger effect = lower value. Summed up:
as §1

For the next test, the system named is NIH3T3. The test is described as above. The note with it: Five cell lines viability, CellTiter-Glo ATP luminescence, 48-72 h; max response: stronger effect = lower value. In short, it runs like this: as §1
The next test concerns C33A. Put plainly: Primary qHTS to identify gynecologic anti-cancer compounds using libraries of approved drugs and bioactive compounds (AID 1345084). Note: nearly all actives have a fitted effect of over 55% in size. Note: potency is the fitted concentration of half-maximal effect. The note with it: Gynecologic cancer cell panel viability, ATPlite luminescence, 48 h; series mostly up to 57.5 µM. Summed up:
(§2)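 In this quantitative HTS, cell killing is estimated from loss of ATP-dependent luciferase light. Cells see five compound concentrations over a 48 h exposure.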

For another test, the system named is CAOV3. Described as above. The settings on record: Gynecologic cancer cell panel viability, ATPlite luminescence, 48 h; series mostly up to 57.5 µM. Summed up: as §2
The test system of the next test is CASKI. Described as above. The note with it: Gynecologic cancer cell panel viability, ATPlite luminescence, 48 h; series mostly up to 57.5 µM. Summed up:
as §2

In the next test the test system is Es-2. Described as above. The note with it: Gynecologic cancer cell panel viability, ATPlite luminescence, 48 h; series mostly up to 57.5 µM. In short, it runs like this: as §2
Another test concerns Hek293T. The description is as above. The settings on record: Gynecologic cancer cell panel viability, ATPlite luminescence, 48 h, control line for the selectivity index; series mostly up to 57.5 µM. Summed up:
as §2

The test system of another test is JEG-3. Described as above. The note with it: Gynecologic cancer cell panel viability, ATPlite luminescence, 48 h; series mostly up to 57.5 µM. Summed up:
as §2

The subject of a further test is OV90. The test is described as above. The settings on record: Gynecologic cancer cell panel viability, ATPlite luminescence, 48 h; series mostly up to 57.5 µM. In short, it runs like this:
as §2

Another test deals with PA-1. Described as above. The note with it: Gynecologic cancer cell panel viability, ATPlite luminescence, 48 h; series mostly up to 57.5 µM. In short, it runs like this:
as §2

The subject of the next test is Tov-21-G. The description is as above. The note with it: Gynecologic cancer cell panel viability, ATPlite luminescence, 48 h; series mostly up to 57.5 µM. In short, it runs like this: as §2
The next test has as its system Tov112D. The test is described as above. The settings on record: Gynecologic cancer cell panel viability, ATPlite luminescence, 48 h; series mostly up to 57.5 µM. In short, it runs like this:
as §2

The nature of test [5]: P-glycoprotein substrates identified in KB-8-5-11 adenocarcinoma cell line, qHTS therapeutic library screen (AID 1346987). Note: nearly all actives have a fitted effect of over 65% in size. Note: potency is the fitted concentration of half-maximal effect. Summed up:
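Human cervical adenocarcinoma KB-8-5-11 cells, selected in colchicine to over-express P-gp and assayed without it, were exposed for 72 h to titrated compounds. An ATP-based luminescent viability signal gave AC50.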

Test [6] is described as follows: Primary qHTS for inhibitors of nuclear receptor binding SET domain protein 2 (NSD2) in an isogenic RCH-ACV NSD2 p.E1099K mutant (9B) (AID 1645876). Note: nearly all actives have a fitted effect of over 70% in size. Note: potency is the fitted concentration of half-maximal effect.
In the next test the test system is HEK293. Briefly: Cytotoxic Profiling of Annotated Libraries Using Quantitative High-Throughput Screening (AID 1296008). For max response: % is set by controls: 0 for no effect and ±100 for the full control effect. Note: nearly all actives have a fitted effect of over 60% in size. Note: potency is the fitted concentration of half-maximal effect. The note with it: Five cell lines viability, CellTiter-Glo ATP luminescence, 48-72 h; max response: stronger effect = lower value. In short, it runs like this:
as §1

Unmarked numbers belong to inactive results. Records with an inconclusive call do not appear. The source made the active and inactive calls. Calls come from the whole dose curve; as a rule, active = well fitted curve in the direction sought with a large enough effect; inconclusive = small, poorly fitted or top-dose-only effect, or another doubt; inactive = no such curve, though single readings can be large; an effect the other way counts as inactive or inconclusive.

Sequence of Calcium and integrin-binding protein 1 (Homo sapiens) (Q99828 whole entry, looked up): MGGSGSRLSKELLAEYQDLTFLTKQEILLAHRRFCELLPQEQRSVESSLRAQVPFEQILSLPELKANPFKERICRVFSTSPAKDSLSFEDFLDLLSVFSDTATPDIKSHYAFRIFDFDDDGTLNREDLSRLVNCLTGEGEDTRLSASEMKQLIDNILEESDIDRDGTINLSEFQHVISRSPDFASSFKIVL
Sequence of Phospholipid hydroperoxide glutathione peroxidase GPX4 (Homo sapiens) (P36969 whole entry, looked up): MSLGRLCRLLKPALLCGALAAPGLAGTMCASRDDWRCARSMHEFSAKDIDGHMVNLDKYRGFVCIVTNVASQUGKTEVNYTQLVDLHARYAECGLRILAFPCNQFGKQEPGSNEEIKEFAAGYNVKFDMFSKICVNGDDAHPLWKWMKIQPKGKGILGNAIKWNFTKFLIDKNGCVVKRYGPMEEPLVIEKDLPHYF

For the compound `CN(C(=O)C(c1ccccc1)c1ccccc1)[C@H](CN1CC[C@H](O)C1)c1ccccc1`, the Potency result (in [1]; in test [2]; in [4]; with C33A; in the test with CAOV3; in the test on CASKI) was “inactive” in each case. For the same compound, the Potency result in the test with Es-2, in the test with Hek293T, in the test with JEG-3, with OV90, with PA-1 and with Tov-21-G was “inactive” each time. Moreover, in the test on Tov112D, the Potency result is “inactive”. Moreover, the call (in [3]; in the test on CRL-7250; with HaCat) was inactive. The max response in the test with NIH3T3 is 3.64%.
`Fc1cc(F)c2c(c1)C1C=CCC1C(c1cccnc1)N2` (centres undefined): the Potency in test [5] is 4.61 µM (active); in [6] it was 8.17 µM (active); in the test on CRL-7250, 5.8 µM (active); in the test on HEK293, 23.1 µM (active); with C33A it was 22.4 µM (active); in the test with PA-1, 17.8 µM (active). In addition, the Potency entry in test [1] and in test [2] was “inactive” throughout. Moreover, the compound was classed as inactive in test [3].
Consider `C=C(C)C(=O)O[C@H]1[C@@H]2[C@H](C)C(=O)O[C@@H]2C[C@@H](C)[C@@H]2C=CC(=O)[C@]21C`, for which the Potency in [5] was 3.6 µM (active); in test [6], 2.01 µM (active); with CRL-7250, 2.86 µM (active); with HEK293, 3.6 µM (active); in the test on NIH3T3 it was 8.05 µM (active); with C33A it was 12.6 µM (active). Further, the Potency was 10 µM (active) in the test on CAOV3; 5.62 µM (active) in the test on Hek293T; 3.55 µM (active) in the test on OV90; 3.16 µM (active) in the test on PA-1; 8.91 µM (active) in the test with Tov-21-G; 8.91 µM (active) with Tov112D. Moreover, the Potency entry in test [1], in test [2] and in test [4] was “inactive” in each case. Further, in [3], the result was inactive.
Regarding `C[C@]12CC[C@H](O)C[C@@]1(O)CC[C@@H]1[C@@H]2CC[C@]2(C)[C@@H](c3ccc(=O)oc3)CC[C@]12O`, the figures for the Potency (in [5]; with CRL-7250; in the test with HEK293) were 0.0184 µM (active), 0.0052 µM (active) and 0.0517 µM (active), respectively. Also, in the test with NIH3T3, the max response was -7.45%. The Potency result with C33A, in the test with CAOV3, in the test with CASKI, with Es-2, in the test on Hek293T and in the test on JEG-3 was “inactive” in each case. For the same compound, the Potency result in the test with OV90, in the test on PA-1, with Tov-21-G and in the test on Tov112D was “inactive” each time.
With `COC(=O)C12C(=O)C(C)(O)C(=O)C1(C)C(C)=CC1C34CCC(OC3=O)C(C)(C)C4CCC12C` (centres undefined), the Potency entry (in [5]; in [6]; in test [2]; in test [4]; with C33A; with CAOV3) was “inactive” in each case. In addition, the Potency entry in the test on CASKI, in the test with Es-2, with Hek293T, in the test on JEG-3, in the test with OV90 and in the test with PA-1 was “inactive” in each case. The Potency result with Tov-21-G and in the test with Tov112D was “inactive” each time. Moreover, the compound was classed as inactive in test [3]. The max response in the test with CRL-7250 is -8.47%; with HEK293, -13.4%; in the test on NIH3T3, -10.7%.
On to `CC(=O)OC[C@]12[C@H](OC(C)=O)C(=O)[C@@H]3[C@@H](O)[C@@]14O[C@@]3(C)COC(=O)c1cccnc1[C@@H](C)[C@H](C)C(=O)O[C@@H]([C@H](OC(C)=O)[C@@H]2OC(C)=O)[C@]4(C)O`, for which the Potency result (in test [1]; in test [2]; in the test on C33A; with CAOV3; in the test with CASKI; with Es-2) was “inactive” in each case. For the same compound, the Potency result in the test on Hek293T, with JEG-3, in the test with OV90, in the test on Tov-21-G and in the test on Tov112D was “inactive” throughout. For the same compound, the compound was classed as inactive (in [3]; with CRL-7250; in the test on HaCat). The max response in the test with NIH3T3 is 0.381%.
